# In PubChem BioAssay AID624256 (NMMLSC, 2012):
# The whole screen tested about 360,000 compounds, of which about 3,700 (1%) were called active. About 2% were inconclusive and are not listed.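 Rule for the calls: active = normalized GFP-positive differentiation at or above the plate's own cutoff, the solvent-only control mean plus 3 SD; inconclusive = no clear call, values can overlap the other calls; inactive = the rest.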 The full list was thinned out, with actives kept by preference.
# Test: HoxA9-arrested leukemia cell differentiation promoters – flow cytometry, MLPCN library, primary screen (AID 624256);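 for GFP+ MAC1+ double positive: cells exposed to compound for four days before flow analysis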;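 for normalized GFP-positive differentiation: cells exposed to compound for four days before flow analysis; 0% = DMSO wells and 100% = fulvestrant positive control at 5 µM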
# Conditions: ER-HoxA9 myeloid progenitors, lysozyme-GFP differentiation, at 10 µM; GFP+ MAC1+ double positive: measured here: differentiation confirmed by MAC1 staining, stronger effect = higher value; normalized GFP-positive differentiation: stronger effect = higher value
SMILES,GFP+ MAC1+ double positive,outcome,normalized GFP-positive differentiation
CC1CCCC(NC(=O)CN2CCN(Cc3ccc(Cl)cc3)C2=O)C1C (stereo not drawn),11.3%,–,111% (active)
O=C(/C=C/[C@H]1O[C@@H](n2ccc(=O)[nH]c2=O)[C@H](O)[C@@H]1O)NCc1ccccn1,1.5%,inactive,–
Cc1noc(C)c1COC(=O)c1cc2ccccc2cc1O,1.2%,inactive,–
COc1ccc(-c2cc(NC=O)c3ncc(-c4ccccc4)n3c2)cc1OC,3.3%,inactive,–
CN(C(=O)CN1CCN(c2cc(-c3ccc(OCc4ccccc4)cc3)ncn2)CC1)c1ccccc1,1.4%,inactive,–
CCOC(=O)C1=C(CN2CCc3ccccc32)NC(=O)NC1c1cccc([N+](=O)[O-])c1 (stereo not drawn),1.5%,–,18.4% (active)
COC(=O)Cc1ccc(NC(=S)NCc2ccco2)cc1,0.6%,inactive,–
Cc1cc(C)n2c(Nc3c(C)cccc3C)c(CCc3ccccc3)nc2n1,0.8%,inactive,–
S=c1[nH]nc(-c2cccs2)n1/N=C/c1cn(-c2ccccc2)nc1-c1ccc(Cl)cc1,0.1%,inactive,–
CCC(C(=O)Nc1c(C)cccc1C)n1c(-c2cc(C)cs2)nc2ccccc21 (stereo not drawn),3.7%,inactive,–
O=C(Nc1cccc(-n2cnnn2)c1)c1cccnc1,2%,inactive,–
COc1ccc(S(=O)(=O)N2CCOCC2)cc1C(=O)Nc1nc2ccccc2s1,27.7%,–,33.1% (active)
CC(=O)N1Cc2cc(C(=O)NCc3cccc(F)c3)nc(-c3cccc(C4=CCCCC4)c3)c2[C@H]1CCO,1.2%,inactive,–
N#C/C(=C/c1ccc(N2CCOCC2)o1)C(=O)N1CCOCC1,0.4%,inactive,–
Cc1cc(NC(C)C)n2c(nc3ccccc32)c1C#N,1%,inactive,–
O=C(CCCN1C(=O)CCC1=O)Nc1ccc(Cl)c(C(F)(F)F)c1,8.3%,–,22.8% (active)
Oc1ccc2ccc3cccc[n+]3c2c1,0.9%,–,10.9% (active)

SMILES,GFP+ MAC1+ double positive,outcome,normalized GFP-positive differentiation
COc1ccc(N(CCC#N)S(=O)(=O)c2ccc(Cl)cc2)cc1,6.2%,–,17% (active)
CC1(C)OC(=O)C2=C(C[C@@H](C3CCCC3)O[C@@H]2c2ccc(Cl)cc2)O1,1.8%,inactive,–
CC(OC(=O)CCc1nc(=O)c2ccccc2n1C)C(=O)NCc1ccc2c(c1)OCO2 (stereo not drawn),0.9%,inactive,–
O=[N+]([O-])c1ccccc1Nc1ccc(O)cc1,0.4%,inactive,–
Cc1ccccc1Nc1c([N+](=O)[O-])ccc2nonc12,0.6%,inactive,–
COC(=O)c1ccc(-c2noc(CN(Cc3ccccn3)CC3CCCO3)n2)cc1 (stereo not drawn),0.3%,inactive,–
COC(=O)C[C@H]1C=C[C@H](NC(=O)c2ccc(F)cc2)[C@@H](CO)O1,3.2%,inactive,–
COc1ccc2nc(-c3ccccn3)ccc2c1,0.3%,inactive,–
CCOC1=C2[C@@H](CN(S(=O)(=O)c3ccc(C)cc3)[C@H]2c2ccccc2F)[C@H]2C(=O)N(Cc3ccccc3)C(=O)[C@H]2C1,1.5%,inactive,–
C#CCNC(=O)C[C@@H]1C[C@@]2(C(=O)OCC)CCCC=C2N(Cc2ccco2)C1=O,1.5%,inactive,–
CCOC(=O)C1=CCC2C(=O)N(Cc3ccccc3)C(=O)C12 (stereo not drawn),1.7%,inactive,–
C=CCC[C@H](CCCCC)OC(=O)/C=C/[C@H](O)[C@@H](O)C[C@@H](O)CC=C,1.1%,inactive,–
CCc1c(-c2ccc(F)cc2)ncn1Cc1cccc(-c2ccccc2)c1,3.4%,inactive,–
O=C(OC1CC2CC1[C@H]1CCCCN1C2=O)N1CCOCC1 (stereo partly drawn),0.9%,inactive,–
CC12CCC(=O)C=C1CCC1C2C(O)CC2(C)C1CCC2(O)C(O)CO (stereo not drawn),1.1%,inactive,–
CCc1nc2ccc(C(=O)NC3CCN(Cc4ccccc4)CC3)cn2c1N(C)CCN1CCOCC1,1.3%,inactive,–
CC1=C(C(N)=O)C(c2ccc(F)cc2)n2nc(CCCO)nc2N1 (stereo not drawn),1%,inactive,–
